Reference: PubChem BioAssay AID1508600 (Functional Genomics Laboratory (NCATS/FGL), 2020)
The whole screen tested about 53,000 sequences, of which about 3,700 (7%) were called active.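 How the source made its calls: active means gene knockdowns whose robust z-score for IL-1 alpha signal is at least 2 or at most -2, so actives lie on both sides; inactive means the rest.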 Only a selection was taken, and actives are over-represented in it overall.

assay: Components of the Cytosolic LPS Sensing Pathway: Gene Identification via Genome-wide siRNA Screen; conditions: RAW264.7 macrophages, IL-1a HTRF, actives lie on both sides, screened at 100 nM (by protocol), cells primed 5 h with Pam3CSK4 first
Description: Non-canonical inflammasome activation by cytosolic LPS is a critical component of the host response to Gram-negative bacterial infection, however we lack a comprehensive understanding of the cellular processes that control this pathway. Here we describe a genome-wide siRNA screen to identify genes regulating the mouse macrophage IL-1 alpha response to cytosolic LPS.
RAW264.7 cells were maintained in complete DMEM media, comprising DMEM with 4.5 g/L glucose, 10% FBS (Gemini Bio-Products, West Sacramento, CA), 2 mM Glutamine (Lonza) and 20 mM HEPES (Lonza), hereafter complete DMEM.
The RNAi screen was conducted in 384-well format using the Ambion Silencer Mouse Genome siRNA Library (#4391425), which consists of three unique, nonoverlapping, nonpooled siRNAs for each of 17,000 gene targets. siRNA reagents ([…]) were stamped into 384-well white flat-bottom microplates (Corning, 3570) using a Velocity11 VPrep liquid handling system (Agilent) integrated into a BioCel robotic platform (Agilent) in columns 1-22, leaving columns 23-24 empty for negative (Ambion, Negative control #1) and positive (mouse Casp4) controls, respectively. The median value of each plate's negative control column was used to normalize sample wells, and the positive control was used to assess transfection efficiency and assay performance.
Lipofectamine RNAiMAX Transfection Reagent ([…]; Invitrogen) was added in […] serum-free, antibiotic-free media to plate wells using a Thermo Scientific Matrix WellMate and Microplate Stacker. Plates were incubated for 45 min at room temperature to allow for the sufficient formation of siRNA-lipid complexes. Cells were seeded at a density of 1x10^4 cells per well in 20 microL media containing 20% (vol/vol) FBS without antibiotics. The final concentration of siRNA in each well was 100 nM. Cells were cultured for 48h at 37 degrees C in 5% CO2 before addition of […] of TLR ligand Pam3CSK4 for 5 hours. The medium was then removed, replaced with […] growth media and cell were transfected with […] of LipidA and TransIT-TKO (Mirus) for 24 hour. At the end of the LipidA treatment, […] of supernatant was transferred to a 384 Greiner Bio-one non-binding low volume plate and […] of IL-1a HTRF reagent (Cisbio, 62MIL1APEH) was added and incubated at room temperature overnight. The plates were read on an EnVision plate reader (PerkinElmer). Cell viability was measured by adding 20ul Cell Titer Glo to the original plate and running a luminescence read on the EnVision. The quantified IL-1a signal for each siRNA gene-targeted well was divided by the median of the negative control wells and multiplied by 100 to achieve a negative control normalized value for each well/siRNA. This normalized value was then used to generate a robust z-score by first taking the log of each value and then by subtracting the median and dividing by the […].

Row | Sequence | z-score
1 | GGCACAGAAAAUCUUCAAATT against Ap2a1 | 0.97 (inactive)
2 | CCCUGAAGGCUUACUUUUUTT against Cfap299 | -0.231 (inactive)
3 | GGGCAUUUGGCCUUUCUCATT against Cpsf4 | -0.905 (inactive)
4 | GCUUUCAGCUAUUGGACCCTT against Kl | 0.0919 (inactive)
5 | GGUAUAUUGCCAUAUGUAATT against Olfr731 | -0.174 (inactive)
6 | GGAGGUCCCUUCUUCAGCUTT against Zfp410 | -1.19 (inactive)
7 | CCCAAAUAACAGAGAAAUGTT against St8sia6 | 0.818 (inactive)
8 | GGAAGAGGAACAGUUAGCCTT against Zfp553 | -0.24 (inactive)
9 | GGAACCUAAACGAACAAGGTT against Col6a2 | 2.18 (active)
10 | GGCAUGAGACAAGCUAGUCTT against Mrgpre | -0.463 (inactive)
11 | CCCUCUCUACGAUGACUCUTT against Parm1 | -2 (active)
12 | GCUGGUUACUCCCAAGACGTT against Dlgap2 | 2.18 (active)
13 | GGCUAAUACAUAAAGUAGUTT against 4930515G01Rik | 0.452 (inactive)
14 | GGAUGUGGAGUCACUGAUGTT against Ccdc91 | -0.863 (inactive)
15 | GGCAUUGAGAUGCUGGAAATT against Trappc4 | 2.46 (active)
16 | GGAUGGUUACUAUCAGACUTT against Exoc3 | 0.187 (inactive)
17 | GCGGCUUAGUCCAUCAGGATT against Aplf | 0.819 (inactive)
18 | GGAAACUUGUUGAAGAGAUTT against Ptprz1 | 2.37 (active)
19 | CCGUCGUACACAAUCUUACTT against Fgfr4 | -0.512 (inactive)
20 | GGAACAUAUACUGGACAGATT against Zfp825 | 0.436 (inactive)
21 | GGGACACCAAGUUUUCCAUTT against Paqr7 | 1.63 (inactive)
22 | GGGUGUCAUCCUUAUCCUGTT against Olfr655 | -0.0528 (inactive)

Row | Sequence | z-score
23 | GCACCCUAGAGGUAAAAGATT against Taf12 | -2.95 (active)
24 | CGUACAUCGUCGAGAUUUUTT against Rims1 | 0.839 (inactive)
25 | GGGCAUAGACAGUACCAGUTT against Clec2m | -2.04 (active)
26 | CCAAAUCCCAGAGUUAUUUTT against Htr2c | 0.361 (inactive)
27 | UCUCCUACCUAUGCACAUATT against Panx2 | -0.925 (inactive)
28 | GCAAGUCUGGAUGGAUGAGTT against 1190005I06Rik | -1.54 (inactive)
29 | GGCCUCAAAUACCAUAACATT against Zfp941 | 0.000237 (inactive)
30 | GGUCAACCUUGAACUAAUATT against Dhx57 | 0.452 (inactive)
31 | CCUGUUGAGUACUGUGCUGTT against Olfr987 | -0.437 (inactive)
32 | GCAGUUGGUAUUGUUAACUTT against Maml1 | -0.0252 (inactive)
33 | GGAAUUCACAGAUACCGUGTT against Guca1a | 0.93 (inactive)
34 | CGUGAUGAAUGAGAAUAACTT against Maea | 0.584 (inactive)
35 | GCGGUGUGCUGGAUAAUUCTT against Vit | -1.63 (inactive)
36 | GGACUCUGAAGAGGAAAAGTT against Pds5b | -0.266 (inactive)
37 | GGUCCAAGAGGAAAGACAATT against Adarb2 | 0.67 (inactive)
38 | GCAGAUCAAAUUUAGCUGATT against Wwc2 | 0.266 (inactive)
39 | GGCUUCCAAGCCUAAAGCUTT against H1f3 | -0.266 (inactive)
40 | GGCUGAGGAGUGGUACUUUTT against Src | -1.13 (inactive)
41 | CCCUCAUGUUUCAUUUGUGTT against Glrx3 | -0.454 (inactive)
42 | GGAUUCCAAAUGCUUACAATT against Lysmd3 | 0.757 (inactive)
43 | CCUUCUCUGCCUCGAUGAUTT against Cox14 | -1.23 (inactive)
44 | GGUGACCACUUUUAUCUGATT against Olah | 0.601 (inactive)

Row | Sequence | z-score
45 | GCAAGUGUUAGAACACAAGTT against Cish | 0.823 (inactive)
46 | GCUACACCCUCUGUGAGUUTT against Csrnp2 | -2.07 (active)
47 | GCACAAGCGAAGAAGUUUGTT against Ube2i | -0.0933 (inactive)
48 | GGCCCAACACCUUUAUCAUTT against Akt1 | 2.77 (active)
49 | GGCAGGCAACCAAUCAAAUTT against Npepps | 1.29 (inactive)
50 | GCACGAGAGUCUGAAGGAUTT against Mns1 | -0.2 (inactive)
51 | GCCAUGCUAAUCAAGACGGTT against Gtf2ird2 | -0.99 (inactive)
52 | GCGCGUCAUCUUCUGACUUTT against Mmgt2 | 1.45 (inactive)
53 | GGAGGCUGUUGUGGAUCUUTT against Acin1 | 1.03 (inactive)
54 | GGAGACUUCAGUGCCUCUUTT against Slc16a11 | 2.45 (active)
55 | GCUGUUUCAAAAGUCAUAUTT against Col11a1 | 1.96 (inactive)
56 | GAUGGACAGAAAUCAGGAGTT against Arap1 | 0.208 (inactive)
57 | GGAGUGCUUUUAAAUCCCUTT against Rreb1 | -1.43 (inactive)
58 | GCAGAUGCUUCGGUGAAAATT against Defb15 | 0.998 (inactive)
59 | CGAUCGGCGACCUUUUAGATT against Irak3 | -0.527 (inactive)
60 | GGAUGGAGACCUCUCCUUUTT against Guca2a | 1.36 (inactive)
61 | GGUGUACCAAGUGUUUUCATT against Faf2 | 3.08 (active)
62 | CCAACUUCAAAACUAUCGUTT against Trp53bp1 | 2.19 (active)
63 | GAGCUCUGCAUUUGGUUAGTT against Fam98b | 0.0904 (inactive)
64 | GGAGAACUUCCUAUACUAUTT against Apobec2 | 0.448 (inactive)
65 | GGAUUGAGUGACGACUGACTT against Nova2 | 2.25 (active)
66 | CCGAAAAGUGUGGCGAGAATT against Arid3c | -0.285 (inactive)

Row | Sequence | z-score
67 | GCUGUCUAGUACAUCUGACTT against Cry2 | -0.32 (inactive)
68 | GCUCAUUCGUCCUCACAGUTT against Olfr312 | -1.11 (inactive)
69 | GCAGGAAUGCGGUAUAAACTT against Inpp5f | 0.707 (inactive)
70 | GGUGGUUUGUGAUGAAAAUTT against Pabpc1 | 2.11 (active)
71 | GGAGCUCCAUGACAUGUUUTT against Stx3 | -0.37 (inactive)
72 | GCUCCUGUAGACAGGUUAGTT against Serac1 | -1.39 (inactive)
73 | GGAGUCCUAAAGAGUUCUATT against Slc11a1 | 0.723 (inactive)
74 | GGAGUGGCUAUGUUUUCGATT against Hrg | 0.658 (inactive)
75 | GGUAAUAUUUCGUGCUUUATT against Lamb1 | 2.1 (active)
76 | GGCCAUUUUGGAUCAUACATT against Actl6a | -1.06 (inactive)
77 | GGUUUCGAACUGAUGAAGCTT against Nemf | 0.284 (inactive)
78 | GGGAUGUUUUGUUUUUAACTT against Mlc1 | 0.384 (inactive)
79 | GAACACCCUGCCGACCAAATT against Tmsb10 | -0.242 (inactive)
80 | GGCAUCACACAGGAGAAAATT against Ppp1r16b | -0.391 (inactive)
81 | GGGAAUUCACACUGUCUGGTT against Tmem176a | -1.73 (inactive)
82 | GGUAUCCUCUCUUGUCUUGTT against Clec9a | -0.0393 (inactive)
83 | GGAACUGGGUCCUCAUUCCTT against Capn1 | -1.6 (inactive)
84 | GCCAACAGAAAUAAGCCUUTT against Sorcs1 | 0.221 (inactive)
85 | GGUCCUCAAUGAAAUGAGATT against Krt12 | 1.05 (inactive)
86 | GCACCUUAAUUCUUCGCCATT against Amigo2 | -0.638 (inactive)
87 | GGAAGGAGGACAGAGGAAUTT against Tmem19 | 2.34 (active)
88 | CCUACCUAUUUAUCAAAGATT against Sgms1 | 0.977 (inactive)

Row | Sequence | z-score
89 | GCGUGGAAGGUCUGAACACTT against Arfgap3 | 4.18 (active)
90 | GCCGCUUAGAGGCUCAUCUTT against Nfe2l2 | -1.86 (inactive)
91 | GGACAAUGAAGAUUUGGAATT against Ush2a | -0.669 (inactive)
92 | GGUUUAUAGGCCUUCUUCCTT against Flot2 | -0.763 (inactive)
93 | GGUCAAUGGCCACAAGUUCTT against Prkce | 0.421 (inactive)
94 | GGUAGACUGUGAAAAUGACTT against Ldlr | -0.6 (inactive)
95 | GGGAUUUAGCACAAGAUACTT against Brinp3 | 0.606 (inactive)
96 | CCCAAGCACCAGCCCUAUATT against Frmd8 | -1.58 (inactive)
97 | GCGAAGACGGAAGCAUAUUTT against Emc8 | 0.12 (inactive)
98 | GGAGAUAAAGUCUUAUCACTT against Misp | -2.05 (active)
99 | GGGAAAGACUGGAAAUCUUTT against Tmod3 | 0.515 (inactive)
100 | GGUCUUUCCCAGGAUUCCATT against Rab19 | -0.837 (inactive)
101 | GGACUUCAUAUUAGCAUGUTT against Plbd2 | -1.27 (inactive)
102 | GGAGAUUUUGGUGGCUAUUTT against Uqcrfs1 | -1.1 (inactive)
103 | CGAAGGUCAAACAGUUUGATT against Stxbp6 | -0.558 (inactive)
104 | GGGCUAUCCUUCUGAAUUUTT against Csnk1d | 1.46 (inactive)
105 | GCUCAAAUCGUACAAGUGUTT against Panx1 | 0.214 (inactive)
106 | GGUGGAUGAAGAGUAUAAGTT against Phka2 | 0.338 (inactive)
107 | CGUGUGAAGCAGUUAUGAUTT against Pbx3 | 1.02 (inactive)
